For 115 molecules, inhibition results are on record in PubChem BioAssay AID684 (PCMD, 2007).

The structures appear in SMILES notation. Out of some 62,000 compounds screened, about 95 (0.2%) were called active. The entries come from a sample that favours actives as a whole. Unmarked numbers belong to inactive results. No stated cut-off is given here; in the data, active means inhibition above about 20% (passing the limit was not always enough); inactive means the rest. Where a SMILES comes first, the peptide text is derived from it. [ ]: non-standard residue; d: D form. ξ: configuration not given here. ξV = CC(C)C(N)C(=O)O

Chain of Coagulation factor XII (Homo sapiens) (P00748 20-372 limits assumed): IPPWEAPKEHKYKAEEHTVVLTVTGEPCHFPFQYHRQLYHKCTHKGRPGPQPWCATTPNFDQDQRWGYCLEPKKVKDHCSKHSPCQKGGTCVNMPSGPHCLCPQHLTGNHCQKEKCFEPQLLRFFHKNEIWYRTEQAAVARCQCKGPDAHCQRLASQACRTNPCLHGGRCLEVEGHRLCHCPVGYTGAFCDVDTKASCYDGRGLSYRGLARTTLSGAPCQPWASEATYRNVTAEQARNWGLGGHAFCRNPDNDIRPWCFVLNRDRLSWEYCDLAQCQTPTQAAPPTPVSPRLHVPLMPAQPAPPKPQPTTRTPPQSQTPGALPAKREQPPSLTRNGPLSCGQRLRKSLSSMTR
Chain of Coagulation factor XII (Homo sapiens) (P00748 373-615 limits assumed): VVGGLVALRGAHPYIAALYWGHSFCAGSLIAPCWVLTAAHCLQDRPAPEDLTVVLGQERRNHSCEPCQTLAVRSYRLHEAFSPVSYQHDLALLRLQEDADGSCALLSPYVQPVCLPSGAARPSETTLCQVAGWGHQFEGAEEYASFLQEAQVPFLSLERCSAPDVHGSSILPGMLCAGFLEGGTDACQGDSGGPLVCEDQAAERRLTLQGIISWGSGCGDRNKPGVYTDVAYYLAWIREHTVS

The experiment addresses Coagulation factor XII (Homo sapiens) (UniProt P00748). Put plainly: blockers of FXIIa protease activity – biochemical, pooled compound mixtures, fluorogenic substrate, primary screen (AID 684).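 Further: 0% = enzyme without compound and 100% = no enzyme blank.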 As to conditions: purified FXIIa, at 5 µM, hits give high values.
For the molecule `CCCN1C(=O)C(NS(=O)(=O)c2ccc(N)cc2)(C(F)(F)F)C(C(=O)OC)=C1C` (stereo not given), the inhibition was 4.13%.

For `CC1=C(C(N)=O)C(c2ccc3c(c2)OCO3)n2nc(-c3cccc(C)c3)nc2N1` (stereo not given), the inhibition is 6.61%.

Regarding `c1c2c(cc3sc(N4CCCCC4)nc13)OCCO2`, the inhibition is -2.49%.

Regarding `CCCOC(=O)c1[nH]c2c(c1C)C(=O)CC(c1cc(OC)c(OC)c(OC)c1)C2` (stereo not given), the inhibition is 3.98%.

As to `CC1(C)CC(=O)c2sc(N)nc2C1`, the inhibition is 4.78%.

For `Cc1ccc(S(=O)(=O)c2c(N)n(C)c3nc4ccccc4nc23)cc1`, the inhibition is -4.52%.

Consider `O=C(CN1CCOCC1)Nc1cc(Cl)ccc1Cl`, for which the inhibition was 17.8%.

`C=CCn1c(COc2ccccc2F)nnc1SCC(=O)N1CC(=O)Nc2ccccc21`: the inhibition was 1.16%.

With `Cc1ccccc1C(OCC(O)CN1CCCCC1CCO)c1ccccc1` (stereo not given), the inhibition was 4.15%.

Consider `CCCN(c1ccc(C(C)C)cc1)S(=O)(=O)c1c(C)[nH]c(=O)[nH]c1=O`, for which the inhibition is -19%.

Consider `Cc1ccnc(SCCn2c(N(C)Cc3ccccc3)nc3c2c(=O)n(C)c(=O)n3C)n1`, for which the inhibition is 5.5%.

As to `CCN(CC)P(=O)(C(NC(=O)OC)C(F)(F)C(F)(F)C(F)(F)C(F)F)N(CC)CC` (stereo not given), the inhibition was 0.97%.

As for `N#CC(C(=O)c1ccc(S(=O)(=O)N2CCCCCC2)cc1)c1nc2ccccc2[nH]1` (stereo not given), the inhibition was -9.55%.

Turning to `Cc1ccc(S(=O)(=O)Nc2ccc3ncccc3c2)cc1`, the inhibition is -13.2%.

For `O=C1CN(C(=O)COC(=O)C2CC(=O)N(Cc3ccco3)C2)c2ccccc2N1` (stereo not given), the inhibition is -15.4%.

Regarding `CCCC1CC(C)(C(=O)Cn2[nH]c(=O)ccc2=O)OC1=O` (stereo not given), the inhibition was -1.01%.

On to `O=C(CCS(=O)(=O)c1ccccc1)Nc1nc2c(s1)CCCC2`, for which the inhibition was 24.1%.

Turning to `O=C(Nc1cccc2cccnc12)c1cccc(N2C(=O)CCC2=O)c1`, the inhibition was 8.88%.

Regarding `C=CCNC(=O)CSc1nc2sc(C)c(C)c2c(=O)[nH]1`, the inhibition was 7.21%.

Turning to `CCOC(=O)N1CCN(C(=O)Cc2ccc(-n3c(=S)[nH]c4ccccc4c3=O)cc2)CC1`, the inhibition was 7.08%.

Consider `CCCC(C)n1[nH]c(=O)c2c(C)cc(C)nc21` (stereo not given), for which the inhibition was 3.26%.

Turning to `O=c1[nH][nH]c(=O)c2cc(N3CCCC3)ccc12`, the inhibition is 10.2%.

Take `COc1cccc(Oc2ccc(N)cc2)c1`: the inhibition is -12.6%.

`Cc1cccc(NC(=O)CSc2nnc(NC(=O)CN3CCOCC3)s2)c1`: the inhibition was 0.94%.

Take `COc1ccccc1C(=O)C(O)c1ccccc1OC` (stereo not given): the inhibition was 5.88%.

Regarding `Cc1ccc2[nH]c(=O)c(-c3nc4c(C)cccn4c3NCc3ccco3)cc2c1`, the inhibition was -0.355%.

With `Cc1cc(C)c(C#N)c(SCS(=O)c2ccc(C(C)(C)C)cc2)n1` (stereo not given), the inhibition is 4.64%.

For `COCc1cc(C)nc(Nc2cc(C)ccc2C)c1C#N`, the inhibition is 1.73%.

Consider `COC(=O)C(C)N(C#N)c1nc(C)nc(C)n1` (stereo not given), for which the inhibition is 9.14%.

As to `O=C(NCc1cccnc1)c1cn(-c2ccccc2)nc1-c1cccs1`, the inhibition is 5.99%.

Regarding `CC(C)c1ccc(N2CC(C(=O)Nc3nccs3)CC2=O)cc1` (stereo not given), the inhibition was 3.69%.

Consider `CCCS(=O)(=O)N1CCCC(C(=O)NCCN2CCCCC2C)C1` (stereo not given), for which the inhibition was 1.05%.

For `CCOC(=O)N1CCC(NC(=O)c2cnn3ccccc23)CC1`, the inhibition is 2.9%.

Regarding `c1nnc2c3c4c(sc3ncn12)CCC4`, the inhibition is -20.4%.

With `O=C(CNC(=O)c1ccc(Cl)cc1Cl)NCC(=O)Nc1ccccc1N1CCOCC1`, the inhibition is 6.48%.

Take `O=C(Nc1c(Cl)cccc1Cl)C1CCC1`: the inhibition is -1.33%.

Consider `COc1ccc(Cn2cccc(NC(=O)Nc3ccc(C#N)cc3)c2=O)cc1`, for which the inhibition is 10.3%.

Regarding `CCn1c(SCC(=O)c2ccc(Cl)s2)nnc1-c1cccs1`, the inhibition is 7.99%.

For the molecule `c1ccc(-c2noc(-c3cccs3)n2)nc1`, the inhibition is 3.97%.

Regarding `CC(Sc1sc(=S)sc1SC(C)C(=O)O)C(=O)O` (stereo not given), the inhibition was 0.39%.

Turning to `CCOC(=O)c1sc(NC(=S)n2cc(C)cn2)c(C(=O)OCC)c1C`, the inhibition was 7.4%.

As to `Cc1ccc(-n2ncc3c(=O)[nH]cnc32)c(C)c1`, the inhibition was 20.5% (active).

As to `CCOC(=O)C1CCN(C(=O)CC2C(=O)N(Cc3ccccc3)C(C)c3nc4ccccc4n32)CC1` (stereo not given), the inhibition is 4.71%.

Take `CCN1C(=O)/C(=C\N2CCN(c3cccc(Cl)c3)CC2)SC1=S`: the inhibition was 20.4% (active).

Take `CCN1C(=O)/C(=C\N2CCN(c3ccccc3)CC2)SC1=S`: the inhibition is 4.83%.

In the case of `Cn1c(=NC(=O)C2CC2)sc2cc(F)cc(F)c21`, the inhibition is 6.96%.

For the molecule `CC(=O)NC(C(=O)NCC(N)=O)C(C)C` (stereo not given) (Ac-[ξV]-Gly-NH2), the inhibition is 1.26%.

As for `COCCNC(=O)c1ccccc1-c1nc(-c2ccccc2Cl)no1`, the inhibition was 6.16%.

On to `CCOC(=O)Cc1csc(NC(=O)C(C)(C)C)n1`, for which the inhibition was 3.6%.

Regarding `CCC(C(=O)Nc1ncccn1)(C(F)(F)F)C(F)(F)F`, the inhibition was 9.39%.

`CC12CCC(C(=O)N3CCN(c4ncccn4)CC3)(c3nc4ccccc4nc31)C2(C)C` (stereo not given): the inhibition was 11.8%.

Take `Cc1ccc(C(c2sc3nc(C)nn3c2O)N2CCN(c3ccc(F)cc3)CC2)cc1` (stereo not given): the inhibition is 3.33%.

Turning to `CC(NC(=O)c1ccc(Cl)cc1)C(=O)N1CCCCC1` (stereo not given), the inhibition was 6.69%.

On to `Cc1nc2ccc(NC(=O)N3CCC(c4ccccc4)C3)cc2nc1C` (stereo not given), for which the inhibition was -16.9%.

Consider `COC(=O)CSc1nc(C2CC2)nc2ccccc12`, for which the inhibition was -5.91%.

In the case of `O=C(O)c1ccc(COCC(F)(F)F)cc1`, the inhibition was 7.12%.

Regarding `N#Cc1ccc(CSc2nnc(-c3ccccn3)n2-c2ccc(Cl)cc2)cc1`, the inhibition was -14.6%.

As for `COc1ccc(N2C(=O)C3CCCN3C2c2cc(OC)c(OC)cc2OC)cc1` (stereo not given), the inhibition is -16.1%.

Turning to `CC(=O)Nc1ccn(Cc2c(F)cccc2Cl)n1`, the inhibition is 1.78%.

With `N#CCCN1CCN(S(=O)(=O)c2ccc(S(=O)(=O)NC3CCCCC3)cc2)CC1`, the inhibition was 4.97%.

For `COCC(C)N=CC1=C(O)CC(C)(C)CC1=O` (stereo not given), the inhibition was 3.32%.

As for `Cc1ccc(-c2nn(-c3ccccc3)cc2CN(Cc2ccccc2)C(=O)CCC(=O)O)o1`, the inhibition was 1.27%.

Consider `CC(C)Oc1ccc(C2NC(=O)NC2=O)cc1` (stereo not given), for which the inhibition is -16.2%.

With `CCOc1ccc(CCNC(=O)C(CC)n2nc(C)n3c(cc4sccc43)c2=O)cc1OCC` (stereo not given), the inhibition is 8.5%.

Turning to `CCOC(=O)c1cc2occc2n1CC(=O)N1CCN(C(=O)c2ccco2)CC1`, the inhibition was 9.63%.

In the case of `Cc1ccc(S(=O)(=O)C2(S(=O)(=O)c3ccc(C)cc3)CCCC2)cc1`, the inhibition is 5.75%.

In the case of `CCOCC(=O)NCc1ccc2c(c1)cc(C)n2C`, the inhibition was 5.58%.

With `Cn1cc(S(=O)(=O)N2CCC(Cc3ccccc3)CC2)c(=O)n(C)c1=O`, the inhibition is -15.8%.

Regarding `COCCNC(=O)COc1ccc(C)c(C)c1`, the inhibition is 1.93%.

For `CC1CCCC(NC(=O)CSc2nccn2C)C1C` (stereo not given), the inhibition was 4.17%.

As to `Cc1csc(NC(=O)CN2CCCCCC2)n1`, the inhibition was 7.17%.

As for `CCO/C([O-])=N/c1c[n+](N2CCOCC2)no1`, the inhibition is 3.21%.

For `O=C(CCCn1c(=O)[nH]c2cc(Cl)ccc2c1=O)NCCN1CCN(c2ccccc2)CC1`, the inhibition was 6.45%.

In the case of `CCOC(=O)c1cc2c(n(-c3ccc(C)cc3)c1=O)CCCC2=O`, the inhibition is 6.98%.

`COc1ccc(N2CCN(CCNC(=O)c3nnc(Cc4c(F)cccc4Cl)o3)CC2)cc1`: the inhibition is 10.3%.

For the molecule `CC(=O)Nc1ccc(S(=O)(=O)N2CCC(N(C)CCC(C)C)CC2)cc1`, the inhibition was -1.44%.

As for `Cc1ccc(-n2ncc3c(N4CCN(c5ccc(F)cc5)CC4)ncnc32)c(C)c1`, the inhibition was 2.92%.

For `CC1CCC(NC(=O)c2ccc(N3CCCC3=O)cc2)CC1` (stereo not given), the inhibition is -12.2%.

`CCCn1c(SCC(N)=O)nnc1C(C)C`: the inhibition is -14.3%.

For `CC/C(=N\O)C(C)(C)/[N+]([O-])=C/c1ccc(Br)cc1`, the inhibition was 8.49%.

For `COc1cccc(-c2nnc(N(C)C(=O)c3ccno3)s2)c1`, the inhibition is 7.52%.

For `Cc1ccc2c(c1)C(O)(CC(=O)c1cccnc1)C(=O)N2` (stereo not given), the inhibition was 10.7%.

For `CCCn1nnc2sc3c(c2c1=O)CCC(C)C3` (stereo not given), the inhibition is 1.96%.

Take `COc1ccc(C2C3=C(CC(C)(C)CC3=O)Oc3ncn4nc(-c5cccnc5)nc4c32)cc1OC` (stereo not given): the inhibition is 10.1%.

As for `Cc1cccc(C(=O)Nc2ccc(CC(=O)O)cc2)c1`, the inhibition was 3.19%.

Consider `CC(c1ccco1)N(C(=O)c1ccc(S(=O)(=O)N2CCCCC2)cc1)c1ccccn1` (stereo not given), for which the inhibition was 12%.

For the molecule `CCOc1ccc(CCNC(=O)C2CCN(c3ccc(N4CCOCC4)nn3)CC2)cc1OCC`, the inhibition was -15.4%.

For the molecule `CC(C)Cn1c(CN(Cc2ccccc2)Cc2ccccc2)nc2c1c(=O)n(C)c(=O)n2C`, the inhibition was 2.03%.

Take `O=C(CN1C(=O)COc2ccccc21)NCCN1CCc2ccccc2C1`: the inhibition is 2.87%.

Take `COc1ccc(OC)c2[nH]c(=O)c(CCNC(=O)C(C)(C)C)cc12`: the inhibition was -10.9%.

For `CCC(Sc1nncn1C)C(=O)Nc1nnc(-c2ccc(Cl)cc2)s1` (stereo not given), the inhibition was 15.7%.

As to `C=CCn1c(=O)c2ccccc2n2c(SCC(=O)N3CCCc4ccccc43)nnc12`, the inhibition was -6.74%.

For `O=C1Nc2ccccc2C12Nc1ccccc1S2` (stereo not given), the inhibition was -1.23%.

For the molecule `O=C(c1cc(-c2ccc(O)cc2)on1)N1CCCc2ccccc21`, the inhibition was 3.9%.

As to `CC(=O)Oc1ccc2c(C)c(CC(C)O)c(=O)oc2c1` (stereo not given), the inhibition is 9.88%.

In the case of `COc1cccc(NC(=O)c2ccccc2SC)c1`, the inhibition was -1.39%.

In the case of `Cc1ccc(CN2C(=O)CCC2C(=O)NCCCN2CCCCC2C)cc1` (stereo not given), the inhibition was 5.07%.

Take `CCC1CCCCN1CCNS(=O)(=O)c1ccc2c(c1)CCN2C(C)=O` (stereo not given): the inhibition is -15.6%.

With `COC(=O)C1=C(C)Nc2ncnn2C1c1ccco1` (stereo not given), the inhibition was 15.1%.

Regarding `Cc1noc(C)c1S(=O)(=O)N(CC(=O)NCc1ccc(Cl)cc1)c1ccc2c(c1)OCO2`, the inhibition is -1.99%.

On to `CC1CCCCC1NC(=O)CSc1nnc(N)s1` (stereo not given), for which the inhibition was 4.21%.

As for `COC(=O)C1=CN(C)C=C(C(=O)OC)C1c1ccc(Cl)cc1Cl`, the inhibition was -3.3%.

With `Cc1ccc(Nc2cc(=O)n(C3CCCCC3)c(=O)[nH]2)cc1C`, the inhibition was 5.68%.

Take `COc1ccc(-n2ncc3c(N4CCCc5ccccc54)ncnc32)cc1`: the inhibition was -15%.

On to `O=C1C(=O)N(CCN2CCOCC2)C(c2ccccn2)/C1=C(/O)c1ccc(Cl)cc1` (stereo not given), for which the inhibition is 5.72%.

Regarding `Brc1ccc(OCCn2ccnc2)cc1`, the inhibition was 10.3%.

As to `CCOC(=O)Cc1c(C)nc2c(C#N)c(C)nn2c1C`, the inhibition was -16%.

For the molecule `CCOc1ccc(NC(=O)N(CCC(C)C)C(C)c2ccco2)cc1` (stereo not given), the inhibition was 29.7%.

On to `CCOC(=O)N1CCN(S(=O)(=O)c2cc(Br)cc3c2N(C(=O)C2CC2)CC3)CC1`, for which the inhibition was 2.7%.

For `CCn1c(SCC(=O)Nc2ccc3c(c2)OCCO3)nc2c(c1=O)SC(C)C2` (stereo not given), the inhibition was 11.3%.

As for `COc1ccc(CC(NC(C)=O)C(=O)NC2CCN(C(=O)Nc3ccc(C#N)cc3)CC2)cc1OC` (stereo not given), the inhibition is -19%.

With `CS(=O)(=O)N(CC(=O)N1CCN(c2cccc(Cl)c2)CC1)c1ccccc1`, the inhibition was 1.3%.

For the molecule `Cc1noc(C)c1C(=O)NC(C)c1ccc2c(c1)OCO2` (stereo not given), the inhibition was 4.17%.

Regarding `C/C(=C\C(=O)c1ccccc1)Nc1cccc(O)c1`, the inhibition is 2.12%.

Turning to `O=S(=O)(c1ccccc1)N(CC(O)CN1CCCCC1)c1ccccc1` (stereo not given), the inhibition was 10.6%.
